PPC-1+TRAIL kill: PPC-1 cancer cell killing with TRAIL present. 220,000 compounds, 0.41% hits. cell killing (% activity), % at 4 µM or 5 µM. PPC-1 cells + TRAIL, ATPLite viability luminescence;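 active = cell killing above 50% in the first pass at 4 µM, then a duplicate retest at 5 µM averaging 50% or more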;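 note: plate controls were cells with TRAIL plus DMSO for no effect and medium-only wells lacking cells for full effect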
TROY NFkB inh: inhibitors of TROY-dependent NF-kB signaling | AID 1347056 | 360,000 compounds, 0.98% hits | inhibition, % at 10 µM | Q293 LMP1-TROYcd NF-kB luciferase reporter, 4 h;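 active = compounds whose plate-normalised and pattern-corrected inhibition of the luciferase reporter signal at the single screening dose is 50% or more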
C8 TRAIL sens: sensitizes caspase-8 expressing cells to TRAIL; NB7+C8 cells + TRAIL, ATPlite viability luminescence; inhibition (viability loss, TRAIL sensitization), % at 10 µM; 360,000 compounds, 1% hits; AID 624354;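 active = compounds causing at least 50% loss of cell viability in the single-dose screen, relative to plate controls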
TWEAK-Fn14 inh: inhibitors of TWEAK-Fn14 interaction signaling; TWEAK-stimulated Fn14 reporter cells, luciferase luminescence, 8 h; inhibition, % at 10 µM; 360,000 compounds, 2% hits; in the data active = inhibition above about 50%
HSP90 inh: blocks HSP90-mediated luciferase refolding in reticulocyte lysate; Rabbit reticulocyte lysate, luciferase refolding luminescence, 3 h; inhibition, % at 5.6 µM; 290,000 compounds, 0.91% hits; AID 1789;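 active = inhibition above the screen-wide mean plus 3 SD, computed separately per campaign, cut at about 16% in these data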;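 note: 0% = DMSO wells and 100% = 60 µM geldanamycin wells; inhibitors lower the luminescence because luciferase stays unfolded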
Platelet DG rel: modulates dense granule release in human platelets; human platelet-rich plasma, SFLLRN dense granule ATP release, luminescence; inhibition, %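 (compounds screened at 7.5 µM in platelet-rich plasma)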; 300,000 compounds, 0.22% hits; AID 1663;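 active = mean replicate score, as percent of positive control, at or above 50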
Numbers without * were called inactive; / = not tested or not shown. Only some compounds are listed: those with a hit (about 3.5% of all), similar ones and a draw of the others.

SMILES | PPC-1+TRAIL kill | TROY NFkB inh | C8 TRAIL sens | TWEAK-Fn14 inh | HSP90 inh | Platelet DG rel
O=C(NCc1ccccc1Br)c1cccc2c1C(=O)c1ccc(-c3ccc(OC(F)(F)F)cc3)cc1S2(=O)=O | / | 2 | 54* | -94 | / | /
COc1ccccc1-n1cc2c([N+](=O)[O-])cc([N+](=O)[O-])cc2n1 | / | -32 | 27 | 51* | 2 | 2
O=C(/C=C/c1ccccc1)NC(NC(=S)Nc1ccc(Cl)cc1)C(Cl)(Cl)Cl (centres undefined) | -18 | 42 | 52* | 67* | 0 | -1
Nc1ncnc2c1C(c1ccccc1)c1c(ccc3ccccc13)O2 (centres undefined) | / | 57* | 13 | -76 | / | /
CS(=O)(=O)c1ccc2nc(NC(=O)c3ccc(NS(=O)(=O)c4ccc(F)c(F)c4)cc3)sc2c1 | 12 | 11 | 8 | 7 | 5 | 8
CC1=C(C(=O)Nc2ccccc2)C(c2ccc(C)cc2)N=C(Nc2nc3ccccc3o2)N1 (centres undefined) | 8 | 8 | 50* | -58 | 2 | -10
Cc1sc2ncnc(N3CCC(C(=O)N(C)CC(=O)Nc4ccccc4Cl)CC3)c2c1C | / | 25 | 4 | 32 | 0 | 21
Cc1cc(C(=O)C[N+]2(C)CCOCC2)c(C)n1-c1ccc(Br)cc1 | -4 | 1 | -4 | -15 | 3 | 3
Cc1ccc(S(=O)(=O)N2C[C@H]3C(=O)C[C@@H](c4ccccc4)N(S(=O)(=O)c4ccccc4C)[C@H]3C[C@H]2c2ccccc2)cc1 | / | 11 | -11 | 11 | / | /
S=C(NCCC(c1ccccc1)c1ccccc1)Nc1ccc(Cl)cc1 | -7 | 45 | -3 | 62* | 3 | -3
COc1ccc(NC(=O)Nc2cc(C)ccn2)cc1 | / | -15 | 59* | 39 | / | /
Nc1cc(=O)[nH]c(SCC(=O)Nc2ccc(N3CCCCC3)cc2)n1 | / | -14 | -20 | 5 | / | /
O=C1C(Cl)=C(N2CCOCC2)C(=O)N1c1ccccc1F | / | 6 | -1 | 70* | 1 | -6
O=C1N=C(N2CCC(Cc3ccccc3)CC2)S/C1=C/c1cn[nH]c1-c1ccccc1 | 9 | 47 | 12 | 77* | 3 | 2
CC(=O)c1c(C)[nH]c(C(=O)Nc2cccc(C)n2)c1C | / | -1 | 47 | 53* | 13 | -2
CC(C)C[C@H]1CN(CCCC[C@H]2CNC(=O)C(=O)N2CCC2CCCCC2)C(=O)C(=O)N1CCC1CCCCC1 | / | 6 | 33 | 20 | / | /
CC(=O)Nc1ccc(/C(C)=N/Nc2nc(Nc3ccccc3)nc(N3CCOCC3)n2)cc1 | 16 | 6 | -4 | -18 | 0 | 13
COc1ccc(S(=O)(=O)Cc2ccc(C(=O)NCc3ccccc3)o2)cc1 | / | 6 | -1 | 6 | 2 | 6
O=C(Cc1cccs1)Nc1nc2c(s1)CCCC2 | 14 | -17 | 2 | -91 | 4 | -3
Fc1ccc(N=Cc2ccc[nH]2)cc1 | / | 2 | 4 | 10 | -6 | 13
CCOC(=O)C(=Cc1cc(=O)c(OC)co1)C(=O)OCC | 40 | 42 | -3 | 98* | -5 | 19
Cc1cc(Br)ccc1NC(=O)CN(C)C(=O)c1cc(S(=O)(=O)N(C)C)ccc1N1CCCC1 | / | -5 | -9 | 88* | -2 | -3
CCCCCC(=O)Nc1cc(S(=O)(=O)O)cc2cc(S(=O)(=O)O)cc(O)c12 | / | -13 | -7 | 20 | / | /
Cc1ccnc(SCc2ccc(C(=O)O)cc2)n1 | / | -12 | 10 | 108* | -2 | 20
O=C(c1ccc(S(=O)(=O)N2CCCCC2)cc1)N1CCN(CCN2C(=O)c3cccc4cccc(c34)C2=O)CC1 | 33 | 51* | 33 | 54* | 0 | 1
SMILES | PPC-1+TRAIL kill | TROY NFkB inh | C8 TRAIL sens | TWEAK-Fn14 inh | HSP90 inh | Platelet DG rel
CC1(C)CC(=O)C(C=NCCCO)=C(O)C1 | 5 | -3 | 17 | 81* | 4 | -1
Cc1cc(NC(=O)c2cccnc2)ccc1Br | / | -38 | 3 | 10 | -3 | -2
CCC(=O)N1CCc2cc(S(=O)(=O)NC(C(=O)NCc3ccc(C)cc3)C(C)C)ccc21 (centres undefined) | 20 | 3 | 2 | -16 | -1 | -4
CCc1ccc(C(=O)COC(=O)c2cccs2)cc1 | 11 | 6 | -1 | 3 | -2 | /
CCc1ccc(OCC(=O)NC(NC(=S)Nc2ccccc2OC)C(Cl)(Cl)Cl)cc1 (centres undefined) | 19 | 25 | 17 | 25 | -2 | 3
C(=N\Nc1nc2ccccc2[nH]1)/c1ccccc1 | / | -4 | 4 | 11 | -1 | 4
COc1ccc(CC2=C(O)c3ccccc3C(=O)C2=O)cc1 | / | 17 | -3 | 33 | 0 | 0
CCOn1c(=O)c(C)[n+]([O-])c2ccccc21 | 12 | / | -1 | 85* | -1 | 0
Cc1nc2ccccc2cc1C(=O)N/N=C/c1cccc([N+](=O)[O-])c1 | 20 | 7 | 0 | 7 | -1 | 23
CC1COc2ccccc2N1S(=O)(=O)c1ccc(Cl)cc1 (centres undefined) | 15 | 11 | 3 | 6 | 4 | 10
CC(=O)N(CCc1ccccc1C)Cc1cc2cc3c(cc2[nH]c1=O)OCO3 | 19 | / | 11 | 100* | 3 | 1
O=[N+]([O-])c1cccc(-c2nnc(-c3ccc4c(c3)OCO4)o2)c1 | 15 | -55 | 18 | -57 | 3 | -1
C#Cc1ccc(CN2CCN(CCCc3ccccc3)C(CCO)C2)cc1 (centres undefined) | / | 0 | -7 | 4 | 4 | -6
COc1cccc(-c2nnc3n2N=C(c2cc(OC)ccc2OC)CS3)c1 | 24 | 13 | 7 | 14 | -1 | 3
COC(=O)c1ccccc1NC(=O)C1CCCO1 (centres undefined) | 0 | 10 | 23 | 8 | 0 | -36
O=C(NCCCN1CCCC1)c1ccc(CS(=O)(=O)c2c(Cl)cccc2Cl)o1 | / | -7 | -1 | -1 | 2 | 4
CS(=O)(=O)c1nc([N+](=O)[O-])nn1CCCc1ccccc1 | / | 22 | -5 | 87* | / | 17
CSc1ccc(C2NN=C(c3ccccc3)S2)cc1 (centres undefined) | / | 51* | 84* | 77* | / | 21
CC(C)CN(C(=O)CSc1nnc(-c2cccs2)n1C1CC1)C1CCS(=O)(=O)C1 (centres undefined) | / | -1 | 4 | -1 | / | /
COc1ccc(-c2cc3ccc(OCC(=O)NCC4CCC(C(=O)O)CC4)cc3oc2=O)cc1 (centres undefined) | / | -76 | 59* | -2 | -1 | 9
CS(=O)(=O)c1ccccc1-c1nnc(NC(=O)c2ccc(S(=O)(=O)N3CCCC3)cc2)o1 | / | 70* | 2 | 4 | / | 2

Compound activity as filed in PubChem.
